Among all 52,000 compounds or so, about 1,700 (3.3%) were called active. Many of the other results were omitted from the sample, so actives are more common in it than they were. Unmarked numbers belong to inactive results. No stated cut-off is given here; in the data, active means survival mostly below about 52% (no sharp cut-off); inactive means mostly above about 56%.
test system: Wild type; experiment: S. aureus survival, RN4220 and DeltatarO strains – OD600, teichoic acid synthesis inhibitors, primary screen (AID 463173); settings: S. aureus RN4220 wild type/DeltatarO growth, OD600, 18 h, stronger effect = lower value, screened at 18.75 µg/mL (by protocol)

Row | Compound | survival
1 | Cc1ccccc1OCCn1cc(C(=O)C2CCCCC2)c2ccccc21 | 124%
2 | CNC(=O)c1c(NC(=O)c2ccc(S(=O)(=O)N3CCCCC3)cc2)sc2c1CCC2 | -2% (active)
3 | O=C(CSc1nnc(CNC(=O)c2ccccc2F)n1-c1ccccc1)Nc1ccccc1F | 66%
4 | Cc1cc(SCC(=O)NCc2ccccc2)nc(=O)[nH]1 | 70%
5 | Cc1ccc(Cn2c(SCC(=O)NCc3ccccc3)nc3ccsc3c2=O)cc1 | 76%
6 | CCN1CCN(C(=O)Cn2ncc3c4ccccc4n(Cc4ccccc4F)c3c2=O)CC1 | 82%
7 | CSc1ncc(C(=O)NCc2ccc(C)cc2)c(-c2ccccc2)n1 | -2% (active)
8 | CC(=O)N1CCc2c(sc3c2c(=O)n(-c2cc(Cl)ccc2C)c(=O)n3C)C1 | 119%
9 | O=C(NCc1cccs1)c1nn(-c2ccccc2Cl)nc1CO | 116%
10 | CCCCN1C(C(=O)c2ccccc2)=C(OC(=O)CC)c2ccccc2S1(=O)=O | 0% (active)
11 | Cc1ccc(-c2nc(-c3cccs3)c(-c3cccs3)[nH]2)cc1 | 76%
12 | Cc1ccc(N(C)S(=O)(=O)c2nnc(NC(=O)CC(C)C)s2)cc1 | 87%
13 | O=C(NCc1ccccc1)c1ccc(NC(=O)c2nsc3ccccc23)cc1 | 55%
14 | Cc1nc2c(C(=O)NCc3ccccc3)c[nH]n2c(=O)c1Cc1ccccc1Cl | 22%
15 | Cc1cccc(C2C=C(c3ccc(C)c(C)c3)Nc3nnnn32)c1 (stereo not given) | 1% (active)
16 | COc1ccc(-c2cc3ccc(O)c(CN4CCCC4)c3oc2=O)cc1 | 124%
17 | C=Cc1ccc(Cn2c(C(=O)O)c(CNCc3cc(Br)ccc3OC)c3ccc(C)cc32)cc1 | 99%
18 | Cc1ccc(OC(=O)CSc2nnc(CNC(=O)c3ccccc3)o2)cc1 | 87%
19 | COc1ccc(NC(=O)CSc2nc3ccccc3nc2N2CCOCC2)c(OC)c1 | 65%
20 | CCOc1ccc(-n2c(SCC(=O)NCc3ccco3)nc3c([nH]c4ccccc43)c2=O)cc1 | 10% (active)
21 | COC(=O)c1ccc(Nc2nc(-c3ccccc3Cl)nc3ccccc23)cc1 | 36%
22 | CCc1ccccc1N1CC(c2nc3ccccc3n2Cc2cccc(C)c2)CC1=O (stereo not given) | 66%
23 | CCN(CCCNC(=O)CN1N=C(c2ccc(C)cc2)CCC1=O)c1ccccc1 | -2% (active)

Row | Compound | survival
24 | COc1ccc2[nH]c(=O)c(CN(C(=O)c3cccc(Cl)c3)c3ccccc3OC)cc2c1 | 81%
25 | Cc1ccc(-c2nc(S(=O)(=O)c3ccc(C)cc3)c(N3CCN(c4ccccc4)CC3)o2)cc1 | 104%
26 | Cc1cc(C(=O)c2cccs2)c(N)s1 | 90%
27 | Cc1sc2c(c1C)c(=O)n(CCc1ccccc1)c(=O)n2Cc1ccc(F)cc1 | 50%
28 | CCCCN(CC)C(=O)CSc1nc2n[nH]c(C)c2c(=N)n1-c1cccc(Cl)c1 | -1% (active)
29 | Cc1cc(C)cc(NC(=O)COc2cccc3c(=O)n(C)ccc23)c1 | 72%
30 | Cc1cc(C)cc(NC(=O)CN2C(=O)c3ccccc3Sc3ccc(C(=O)N4CCOCC4)cc32)c1 | 69%
31 | CCc1nc2nc(C)cc(Nc3ccc(OC)cc3OC)n2n1 | 75%
32 | O=C1CC(CSc2nnnn2-c2ccccc2)=NN1 | 128%
33 | CCN(CC)C(=O)CSc1nc2ccccc2c(=O)n1CC | 107%
34 | Cc1ccc(S(=O)(=O)c2nc(-c3cccc(C)c3)oc2N2CCCCC2)cc1 | 2% (active)
35 | Cc1nc2c(c(C)nn2-c2ccccc2)c(C)c1CCC(=O)Nc1ccccc1 | 87%
36 | O=C1NC(=O)C(Nc2cccc3ccccc23)S1 (stereo not given) | 104%
37 | CCCSc1nnc2n(-c3cccc(C)c3)c(=O)c3c4c(sc3n12)CCCC4 | 2% (active)
38 | COc1ccccc1NC(=O)c1cc2c(C)nn(-c3ccccc3)c2s1 | 1% (active)
39 | O=c1c2oc3ccccc3c2n(Cc2cccc(F)c2)c(=O)n1Cc1ccc2c(c1)OCO2 | 86%
40 | Fc1ccc(-n2ncc3c(N4CCCCCC4)ncnc32)cc1 | 82%
41 | COC(=O)c1c(NC(=O)/C(C#N)=C/c2ccc(OC)cc2)sc2c1C(C(=O)OC)CC2 (stereo not given) | 71%
42 | Cc1ccc(CN2C(=O)C(O)(c3c[nH]c4ccccc34)c3cc(Cl)ccc32)cc1 (stereo not given) | -11% (active)
43 | COc1cccc(CNC(=O)CCCN2C(=O)CSc3c2c(C)nn3-c2ccccc2)c1 | 89%
44 | CC(=O)c1cc2c(cc1N/C(=N/S(=O)(=O)c1ccc(C)cc1)c1ccc(F)cc1)OCO2 | 82%
45 | COc1cc(C2c3c(oc4ccccc4c3=O)C(=O)N2c2nncs2)cc(OC)c1OC (stereo not given) | 76%
46 | COc1ccc(/C=C\c2onc(C)c2S(=O)(=O)N2CCC(C(=O)Nc3ccc(C)c(F)c3)CC2)cc1 | 93%

Row | Compound | survival
47 | CCCCC1CCC(CCCC(C)CCC(=O)O)CC1 (stereo not given) | -5% (active)
48 | COc1ccc(C2=NC(c3ccncc3)=Nc3ccc(Br)cc3N2)cc1 | 94%
49 | COC(=O)c1ccn(-c2nc(-c3ccc(Cl)cc3)cc(C(F)(F)F)n2)n1 | 9% (active)
50 | CCOC(=O)c1ccccc1NC(=O)Cn1c(=O)n(CCC(=O)N2CCc3ccccc3C2)c(=O)c2ccccc21 | 88%
51 | Cc1ccc(-c2nc(CS(=O)CC(=O)N3CCN(c4cccc(Cl)c4)CC3)c(C)o2)cc1 (stereo not given) | 5% (active)
52 | Cc1ccc(-c2noc(CNC(=O)COc3cc(C)c(Br)c(C)c3)n2)cc1 | 89%
53 | CCC(=O)N1CCc2cc(Br)cc(S(=O)(=O)CCC(=O)NCCc3cccc(C)c3)c21 | 45%
54 | Cc1ccc(C)n1-c1cccc2cccnc12 | 103%
55 | Cc1ccc2sc(N3CCN(C(=O)C4COc5ccccc5O4)CC3)nc2c1C (stereo not given) | 148%
56 | Cc1ccc(CNC(=O)CSc2nc3ccsc3c(=O)n2-c2ccc(Br)cc2)cc1 | 14% (active)
57 | CCC(=O)Nc1ccc(C(=O)CSc2nnc(-c3ccc(O)cc3)n2CC2CCCO2)cc1 (stereo not given) | 103%
58 | CCC(C)NC(=O)CSc1nc(-c2ccc(F)cc2)cc(C(F)(F)F)n1 (stereo not given) | 81%
59 | Cc1ccc(CNC(=O)c2c(C)oc3ncnc(N4CCOCC4)c23)cc1 | -1% (active)
60 | COC(=O)c1nnn(-c2cccc(C)c2)c1C(=O)OC | 77%
61 | Cc1ccc(C(=O)NCC(c2ccc3c(c2)OCO3)N2CCN(c3ccc(F)cc3)CC2)cc1 (stereo not given) | 68%
62 | Cc1ccc(C)c(N2CCN(C(=O)Cn3ncc4c(=O)oc5ccccc5c43)CC2)c1 | 71%
63 | Cc1cccc(Cn2c(COc3ccc(Cl)cc3)nc3ccccc32)c1 | 61%
64 | O=C(Nc1nc2ccccc2n1CCOc1ccccc1Cl)c1ccccc1 | 36%
65 | Cc1ccc(OCC(=O)Nc2ccccc2C(=O)OCc2cc(=O)n3c(C)csc3n2)cc1 | 72%
66 | COc1ccc(NC(=O)NC2COc3ccccc3C2)c(OC)c1 (stereo not given) | 88%
67 | COc1ccc(NS(=O)(=O)c2ccc3c(c2)n(C)c(=O)c(=O)n3C)cc1Cl | 77%
68 | CCCOc1ccc(-c2cccc(NS(=O)(=O)c3ccc(CC)cc3)c2)nn1 | 69%
69 | Cc1ccc(OCCCC(=O)Nc2sc3c(c2C(N)=O)CCCC3)cc1 | 57%

Row | Compound | survival
70 | CCOC(=O)CNc1cccc(Cl)c1 | 112%
71 | COc1ccccc1Nc1c2c(nc3ccc(NC(=O)c4cccc(F)c4)cc13)CCCC2 | 35%
72 | O=C(c1cccs1)N1CCCc2ccccc21 | 124%
73 | COC(=O)c1cc(S(=O)(=O)N2CCN(c3ccc(C)cc3C)CC2)cn1C | 65%
74 | Cc1ccccc1N(C)S(=O)(=O)c1nnc(NC(=O)c2ccccc2F)s1 | 33%
75 | Cc1ccc2c(CC(=O)N(Cc3ccc(N(C)C)cc3)Cc3ccco3)coc2c1C | 70%
76 | COc1ccccc1CNC(=O)CCNS(=O)(=O)c1ccc2c(c1)oc(=O)n2C | 83%
77 | O=C(NCC1CCCO1)c1ccc(NC(=O)c2ncn[nH]2)cc1 (stereo not given) | 98%
78 | CC(NCc1ccc2c(c1)OCO2)C(=O)NC1CCCCC1 (stereo not given) | 103%
79 | CCOCCCN(Cc1ccco1)C(=O)c1cc2c(s1)-c1c(C)cccc1OC2 | 12% (active)
80 | COc1ccc(C(C)=O)cc1CSc1nc(NCc2ccc(Cl)cc2)c2ccccc2n1 | 0% (active)
81 | COc1ccc(NC(=O)c2noc3c2CCCC3)cc1Cl | 82%
82 | CCc1nnc(NC(=O)CSc2nccn2-c2ccc(OC)cc2)s1 | 135%
83 | Cc1cccn2c(=O)c(C(=O)NCCc3ccccc3)cnc12 | 49%
84 | Cc1ccc(N2C(=O)SC(N(CC(=O)O)c3ccccc3)C2=O)cc1 (stereo not given) | 112%
85 | CC(C)c1cc(C(=O)NC(C)c2ccccc2)no1 (stereo not given) | 81%
86 | CCSc1nc2ccccc2c(OCc2cc(C(=O)OC)ccc2OC)c1C(=O)OC | -15% (active)
87 | Cc1cccc2sc(N3CCN(C(=O)CS(=O)(=O)c4ccc(F)cc4)CC3)nc12 | 73%
88 | Cc1nc(-c2cccc(F)c2)sc1CCNC(=O)C(=O)Nc1ccc2c(c1)OCCO2 | 68%
89 | CCOc1ccc(NC(=O)c2cnn3c2NC(c2ccccc2)=CC3c2cccc(OC)c2OC)cc1 (stereo not given) | 85%
90 | O=C(O)CCNc1ccc(Cl)cn1 | 86%

From PubChem BioAssay AID463173 (ICCB-Longwood Screening Facility, Harvard Medical School, 2010)
